From PubChem BioAssay (NCI) come the findings set out here.

Among the test systems are SK-MEL-2 melanoma; SN12C renal; UO-31 renal; TK-10 renal; ACHN renal; CAKI-1 renal; A498 renal; CCRF-CEM leukemia; MOLT-4 leukemia; EKVX NSCLC.
What all share (test): NCI-60 one-dose screen, 48 h (100 = growth as untreated, 0 = no growth, -100 = all killed)
Common to all, as to conditions: 10 µM unless noted

Compounds without any hit were thinned out: in the full panel of roughly 83,000, 20% have a hit.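 Activity criterion: percent growth below 10, measured after cells in 96-well plates were exposed to a single compound concentration for 48 hours.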 Values without a mark were called inactive. Active and inactive are the calls of the source.

As to `COc1ccc2nc(-c3c(-c4ccccc4)nc4ncccn34)[nH]c2c1`, the growth was 113% in the experiment on SK-MEL-2 melanoma; 104% in the experiment on SN12C renal; 108% with UO-31 renal; 109% in the experiment with TK-10 renal; 90.4% in the experiment with ACHN renal; 103% in the experiment with CAKI-1 renal. In addition, the growth with A498 renal is 86.6%.
For the compound `CN1CCN(c2nc(-c3cccc4ccccc34)nc3sc4c(c23)CCCCCC4)CC1`, the growth is 106% with SK-MEL-2 melanoma; 75.9% with SN12C renal; 46% in the experiment with UO-31 renal; 113% in the experiment with TK-10 renal; 82.7% in the experiment on ACHN renal; 94.2% with A498 renal. Moreover, the figures for the growth in the experiment with CCRF-CEM leukemia and in the experiment on MOLT-4 leukemia were 75.2% and 74%, respectively.
For `CCN1CCN(C(=O)[C@]23CC[C@@H](C)[C@H](C)[C@H]2C2=CC[C@@H]4[C@@]5(C)C/C(=C/c6cccc(OC)c6OC)C(=O)C(C)(C)[C@@H]5CC[C@@]4(C)[C@]2(C)CC3)CC1`, the growth with SK-MEL-2 melanoma is 84.6%; in the experiment with EKVX NSCLC, 27.7%; with SN12C renal, 43.2%; in the experiment on ACHN renal it was 41.9%; with CAKI-1 renal it was 31.4%; in the experiment on A498 renal it was 77.7%. Further, the results for the growth in the experiment with CCRF-CEM leukemia and in the experiment with MOLT-4 leukemia were 30.2% and 10.1%, respectively.
`CCCC(=O)N1CCCCC1CC` (configuration not stated): the growth with SK-MEL-2 melanoma was 109%; with SN12C renal, 105%; in the experiment on UO-31 renal it was 108%; with TK-10 renal, 113%; in the experiment on ACHN renal it was 97.1%; in the experiment on A498 renal, 90.8%. Besides, the growth in the experiment with CCRF-CEM leukemia is 95.3%; in the experiment with MOLT-4 leukemia it was 113%.
On to `COc1ccc(-c2n/c(=C\c3c(O)[nH]c4ccc(OC)cc34)cc3c2=Nc2ccccc2-3)cc1`, for which the growth is 96.6% with SK-MEL-2 melanoma; 89.4% with SN12C renal; 73.6% with UO-31 renal; -10.8% (active) with TK-10 renal; 102% in the experiment with ACHN renal; 103% in the experiment on CAKI-1 renal. For the same compound, the results for the growth in the experiment with A498 renal and in the experiment with MOLT-4 leukemia were 87.2% and -35.4% (active), respectively.
As for `Oc1cc(/C=C/c2nc(N3CCOCC3)c3cc(Cl)c(Cl)cc3n2)cc(O)c1O`, the growth in the experiment on SK-MEL-2 melanoma is 102%; in the experiment with SN12C renal, 104%; with UO-31 renal, 95.2%; with TK-10 renal it was 95.8%; in the experiment with ACHN renal, 99.9%; in the experiment on A498 renal it was 92.5%. Further, the growth with CCRF-CEM leukemia is 109%; in the experiment with MOLT-4 leukemia, 85.3%.
In the case of `O=C1c2ccccc2C(=Cc2ccccc2)c2ccccc21`, the growth was 11.3% in the experiment with EKVX NSCLC; 22.3% in the experiment with SN12C renal; 28% in the experiment on UO-31 renal; -7.83% (active) with TK-10 renal; 28.1% with ACHN renal; -17.4% (active) in the experiment on A498 renal. Also, the values for the growth in the experiment with CCRF-CEM leukemia and in the experiment with MOLT-4 leukemia were 11.7% and 17.3%, respectively.
With `COc1cccc(NC(=O)c2sc3nc4c(cc3c2N)C(=O)CCC4)c1`, the growth in the experiment on SK-MEL-2 melanoma was 25.3%; in the experiment on SN12C renal, 35.3%; in the experiment with TK-10 renal, 84.2%; in the experiment on ACHN renal, 42.5%; in the experiment on CAKI-1 renal, 55.2%; in the experiment with A498 renal, -3.03% (active).
On to `Cc1ccc(-c2ccc(Nc3ccccc3)nn2)cc1S(N)(=O)=O`, for which the growth with SN12C renal is 90.1%; in the experiment on UO-31 renal it was 107%; in the experiment on TK-10 renal, 142%; in the experiment on ACHN renal it was 91.6%; in the experiment with CAKI-1 renal it was 80.9%; in the experiment on A498 renal, 89.2%. The growth in the experiment on MOLT-4 leukemia is 62.2%.
In the case of `C[N+](C)(CCCCCC[N+](C)(C)C1c2ccccc2-c2ccccc21)C1c2ccccc2-c2ccccc21`, the growth is 95.8% with SK-MEL-2 melanoma; 108% in the experiment with SN12C renal; 89% with UO-31 renal; 112% with TK-10 renal; 106% in the experiment with ACHN renal; 106% in the experiment with CCRF-CEM leukemia. Moreover, the growth in the experiment on MOLT-4 leukemia is 90.1%.
As for `Cc1[c-]onc1C.Cc1[c-]onc1C.[Ag].[Ag].[NH-]S(=O)(=O)c1ccc(N=Nc2cc(N=Nc3ccc(S([NH-])(=O)=O)cc3)c3c(NC(=O)C(Cl)Cl)cccc3c2OC(=O)C(Cl)Cl)cc1`, the growth in the experiment with SN12C renal was 94.1%; in the experiment on UO-31 renal it was 71.4%; in the experiment on TK-10 renal it was 133%; in the experiment with ACHN renal it was 58%; in the experiment on CAKI-1 renal, 68.5%; in the experiment on A498 renal, 98.6%. Further, the growth is 11% in the experiment on CCRF-CEM leukemia and 81.8% in the experiment with MOLT-4 leukemia.
With `O=C1C(Cl)=C(Nc2ccc(S(=O)(=O)c3ccc(NC4=C(Cl)C(=O)c5ccccc5C4=O)cc3)cc2)C(=O)c2ccccc21`, the growth in the experiment with EKVX NSCLC is 59.1%; with SN12C renal, 56.2%; with UO-31 renal, -62.4% (active); in the experiment with TK-10 renal it was -58.7% (active); in the experiment on ACHN renal, -7.78% (active); with CAKI-1 renal, -21.3% (active). In addition, the values for the growth in the experiment with A498 renal, in the experiment on CCRF-CEM leukemia and with MOLT-4 leukemia were 66.2%, 21.1% and 19%, respectively.
`COC(=O)c1cc(=O)nc(N/N=C/c2ccc(C)cc2)s1`: the growth in the experiment on SN12C renal is 110%; in the experiment on UO-31 renal, 86.4%; with TK-10 renal, 104%; in the experiment with ACHN renal, 107%; in the experiment with CAKI-1 renal, 102%; in the experiment on A498 renal, 104%. Also, the growth is 93% with CCRF-CEM leukemia and 92.6% in the experiment on MOLT-4 leukemia.
Consider `COc1cc(-c2nc(-c3ccccc3)c(-c3ccccc3)[nH]2)cc(OC)c1O`, for which the growth was -39.7% (active) in the experiment with SK-MEL-2 melanoma; 2.29% (active) in the experiment with SN12C renal; 5.85% (active) in the experiment with UO-31 renal; 0.953% (active) in the experiment on TK-10 renal; 15.2% in the experiment on ACHN renal; 82.8% with A498 renal. Further, the growth with MOLT-4 leukemia is 4.88% (active).
